How the values were obtained:
[1] = molecular target: Tyrosine-protein kinase Fyn (Homo sapiens) (UniProt P06241); conditions: at 1 µM
[2] = molecular target: Tyrosine-protein kinase HCK (Homo sapiens) (UniProt P08631); conditions: at 0.1 µM
[3] = molecular target: Tyrosine-protein kinase HCK (Homo sapiens) (UniProt P08631); conditions: at 1 µM
[4] = molecular target: Insulin-like growth factor 1 receptor (Homo sapiens) (UniProt P08069); conditions: at 0.1 µM
[5] = molecular target: Insulin-like growth factor 1 receptor (Homo sapiens) (UniProt P08069); conditions: at 1 µM
[6] = molecular target: Insulin receptor (Homo sapiens) (UniProt P06213); conditions: at 0.1 µM
[7] = molecular target: Insulin receptor-related protein (Homo sapiens) (UniProt P14616); conditions: at 0.1 µM
[8] = molecular target: Insulin receptor-related protein (Homo sapiens) (UniProt P14616); conditions: at 1 µM
[9] = molecular target: T1, Tyrosine-protein kinase ITK/TSK (Homo sapiens) (UniProt Q08881); conditions: at 0.1 µM;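 also: mean percent inhibition of ITK from the GSK PKIS screen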
T1 sequence (whole entry): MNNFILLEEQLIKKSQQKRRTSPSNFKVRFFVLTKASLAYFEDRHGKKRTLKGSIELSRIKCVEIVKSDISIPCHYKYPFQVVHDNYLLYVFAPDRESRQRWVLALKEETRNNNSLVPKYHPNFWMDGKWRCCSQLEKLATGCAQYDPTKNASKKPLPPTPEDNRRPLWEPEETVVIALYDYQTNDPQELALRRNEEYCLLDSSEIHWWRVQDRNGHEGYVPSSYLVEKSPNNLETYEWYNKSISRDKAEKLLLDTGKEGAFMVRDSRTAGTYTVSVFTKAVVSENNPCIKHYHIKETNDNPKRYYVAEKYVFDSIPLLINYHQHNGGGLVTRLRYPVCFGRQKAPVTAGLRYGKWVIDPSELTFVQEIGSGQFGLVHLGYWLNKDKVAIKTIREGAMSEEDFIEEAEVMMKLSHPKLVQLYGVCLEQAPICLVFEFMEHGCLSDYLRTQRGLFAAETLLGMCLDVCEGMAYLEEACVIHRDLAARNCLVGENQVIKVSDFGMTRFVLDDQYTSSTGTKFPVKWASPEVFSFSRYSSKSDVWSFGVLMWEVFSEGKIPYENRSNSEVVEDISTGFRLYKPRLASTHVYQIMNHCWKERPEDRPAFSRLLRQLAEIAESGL

[10] = molecular target: Insulin receptor (Homo sapiens) (UniProt P06213); conditions: at 1 µM

Chain of Insulin receptor (Homo sapiens) (P06213 28-758 limits assumed): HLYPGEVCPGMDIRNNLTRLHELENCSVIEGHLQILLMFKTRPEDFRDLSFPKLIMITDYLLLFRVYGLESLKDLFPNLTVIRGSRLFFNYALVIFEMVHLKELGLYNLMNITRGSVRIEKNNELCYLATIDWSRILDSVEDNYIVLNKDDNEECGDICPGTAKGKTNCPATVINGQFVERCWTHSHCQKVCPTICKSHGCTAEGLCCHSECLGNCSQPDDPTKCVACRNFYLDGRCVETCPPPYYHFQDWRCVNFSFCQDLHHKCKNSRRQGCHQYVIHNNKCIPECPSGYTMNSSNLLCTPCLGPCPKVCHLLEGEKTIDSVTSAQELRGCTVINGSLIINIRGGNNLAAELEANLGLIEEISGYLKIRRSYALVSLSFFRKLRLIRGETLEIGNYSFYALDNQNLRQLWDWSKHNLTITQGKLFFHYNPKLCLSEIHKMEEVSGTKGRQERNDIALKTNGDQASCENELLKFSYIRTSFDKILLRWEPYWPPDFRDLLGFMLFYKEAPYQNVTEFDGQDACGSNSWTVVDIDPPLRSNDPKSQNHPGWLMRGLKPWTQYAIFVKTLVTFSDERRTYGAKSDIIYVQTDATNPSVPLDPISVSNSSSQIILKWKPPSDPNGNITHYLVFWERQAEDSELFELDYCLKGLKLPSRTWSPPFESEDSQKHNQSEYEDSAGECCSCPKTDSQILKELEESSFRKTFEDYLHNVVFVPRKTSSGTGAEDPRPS
Chain of Insulin receptor (Homo sapiens) (P06213 763-1382 limits assumed): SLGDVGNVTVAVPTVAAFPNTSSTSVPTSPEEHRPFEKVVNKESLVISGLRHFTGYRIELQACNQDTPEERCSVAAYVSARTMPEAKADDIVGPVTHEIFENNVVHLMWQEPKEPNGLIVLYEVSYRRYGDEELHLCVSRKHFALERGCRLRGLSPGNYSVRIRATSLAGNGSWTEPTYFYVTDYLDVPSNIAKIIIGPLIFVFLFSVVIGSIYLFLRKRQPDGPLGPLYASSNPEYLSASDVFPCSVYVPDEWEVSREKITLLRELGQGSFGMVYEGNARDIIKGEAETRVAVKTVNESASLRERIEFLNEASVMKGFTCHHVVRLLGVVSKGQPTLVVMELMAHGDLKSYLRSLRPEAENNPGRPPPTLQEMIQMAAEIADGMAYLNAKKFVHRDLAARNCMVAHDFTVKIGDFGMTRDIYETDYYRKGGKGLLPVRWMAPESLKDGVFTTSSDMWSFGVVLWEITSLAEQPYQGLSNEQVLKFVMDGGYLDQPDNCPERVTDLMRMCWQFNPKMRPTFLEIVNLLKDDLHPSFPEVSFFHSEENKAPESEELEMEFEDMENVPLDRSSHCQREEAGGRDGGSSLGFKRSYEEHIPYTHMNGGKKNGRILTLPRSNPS
Chain of Insulin receptor-related protein (Homo sapiens) (P14616 27-742 limits assumed): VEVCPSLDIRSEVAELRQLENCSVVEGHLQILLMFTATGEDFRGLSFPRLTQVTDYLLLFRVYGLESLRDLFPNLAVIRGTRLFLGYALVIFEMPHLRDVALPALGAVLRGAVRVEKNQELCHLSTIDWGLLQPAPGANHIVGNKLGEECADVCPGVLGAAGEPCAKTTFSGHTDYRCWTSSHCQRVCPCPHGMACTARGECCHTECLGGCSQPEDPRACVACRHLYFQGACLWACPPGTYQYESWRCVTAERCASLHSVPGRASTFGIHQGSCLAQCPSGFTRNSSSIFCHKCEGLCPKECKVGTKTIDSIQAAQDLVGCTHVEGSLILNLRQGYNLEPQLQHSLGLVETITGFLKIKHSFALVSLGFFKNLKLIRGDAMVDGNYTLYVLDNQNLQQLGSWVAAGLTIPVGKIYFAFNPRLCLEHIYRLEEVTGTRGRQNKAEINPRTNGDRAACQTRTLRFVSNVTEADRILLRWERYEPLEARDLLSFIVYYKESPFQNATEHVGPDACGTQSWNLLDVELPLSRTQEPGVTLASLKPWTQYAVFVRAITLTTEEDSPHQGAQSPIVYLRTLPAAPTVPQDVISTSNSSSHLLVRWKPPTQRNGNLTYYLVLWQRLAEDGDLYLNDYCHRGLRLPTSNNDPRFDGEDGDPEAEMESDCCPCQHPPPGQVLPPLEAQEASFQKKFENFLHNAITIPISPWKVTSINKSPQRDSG
Chain of Insulin receptor-related protein (Homo sapiens) (P14616 747-1297 limits assumed): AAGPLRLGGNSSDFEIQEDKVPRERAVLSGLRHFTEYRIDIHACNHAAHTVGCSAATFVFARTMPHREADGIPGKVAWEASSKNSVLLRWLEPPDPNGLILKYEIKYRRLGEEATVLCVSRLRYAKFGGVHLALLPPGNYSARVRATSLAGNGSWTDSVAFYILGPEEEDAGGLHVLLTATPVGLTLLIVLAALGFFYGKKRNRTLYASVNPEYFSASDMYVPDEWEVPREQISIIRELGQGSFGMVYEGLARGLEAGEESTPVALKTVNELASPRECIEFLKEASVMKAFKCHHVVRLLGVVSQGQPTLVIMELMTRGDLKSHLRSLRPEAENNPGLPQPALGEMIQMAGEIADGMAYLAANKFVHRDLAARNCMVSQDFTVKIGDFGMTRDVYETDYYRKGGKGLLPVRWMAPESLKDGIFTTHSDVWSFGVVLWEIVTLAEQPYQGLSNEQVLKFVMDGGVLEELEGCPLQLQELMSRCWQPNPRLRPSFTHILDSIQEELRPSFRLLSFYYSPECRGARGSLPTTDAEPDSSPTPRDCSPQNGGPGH
Chain of Tyrosine-protein kinase HCK (Homo sapiens) (P08631 2-526 limits assumed): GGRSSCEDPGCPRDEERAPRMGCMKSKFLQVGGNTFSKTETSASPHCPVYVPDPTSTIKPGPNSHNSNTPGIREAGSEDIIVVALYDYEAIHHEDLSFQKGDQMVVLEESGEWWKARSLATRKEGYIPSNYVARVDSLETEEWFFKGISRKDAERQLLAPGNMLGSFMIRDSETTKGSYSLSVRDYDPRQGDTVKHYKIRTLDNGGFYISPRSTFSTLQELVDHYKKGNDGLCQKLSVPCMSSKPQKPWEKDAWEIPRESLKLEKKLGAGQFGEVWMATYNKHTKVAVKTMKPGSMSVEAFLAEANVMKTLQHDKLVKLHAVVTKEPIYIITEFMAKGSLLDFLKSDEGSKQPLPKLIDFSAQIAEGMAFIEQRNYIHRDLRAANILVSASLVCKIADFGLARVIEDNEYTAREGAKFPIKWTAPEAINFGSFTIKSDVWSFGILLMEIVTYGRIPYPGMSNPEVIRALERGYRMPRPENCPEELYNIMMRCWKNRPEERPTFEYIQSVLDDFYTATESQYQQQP
Chain of Insulin-like growth factor 1 receptor (Homo sapiens) (P08069 31-736 limits assumed): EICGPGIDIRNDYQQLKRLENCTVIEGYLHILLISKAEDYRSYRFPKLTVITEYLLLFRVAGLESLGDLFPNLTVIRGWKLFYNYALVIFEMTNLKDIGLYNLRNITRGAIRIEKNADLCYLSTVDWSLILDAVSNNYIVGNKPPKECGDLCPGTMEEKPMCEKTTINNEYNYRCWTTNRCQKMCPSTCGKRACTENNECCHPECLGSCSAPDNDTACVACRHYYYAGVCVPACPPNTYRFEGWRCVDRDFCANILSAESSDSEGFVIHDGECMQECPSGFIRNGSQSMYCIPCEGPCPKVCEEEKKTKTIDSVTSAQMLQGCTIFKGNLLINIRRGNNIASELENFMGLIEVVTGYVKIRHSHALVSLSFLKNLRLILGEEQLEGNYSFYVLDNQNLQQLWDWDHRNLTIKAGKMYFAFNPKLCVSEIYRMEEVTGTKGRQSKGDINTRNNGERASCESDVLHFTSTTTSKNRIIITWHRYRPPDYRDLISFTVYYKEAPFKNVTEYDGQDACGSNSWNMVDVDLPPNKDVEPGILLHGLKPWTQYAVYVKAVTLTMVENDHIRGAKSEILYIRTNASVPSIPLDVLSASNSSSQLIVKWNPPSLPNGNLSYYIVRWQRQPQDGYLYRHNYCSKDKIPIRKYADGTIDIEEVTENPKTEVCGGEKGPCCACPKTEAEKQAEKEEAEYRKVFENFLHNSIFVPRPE
Chain of Insulin-like growth factor 1 receptor (Homo sapiens) (P08069 741-1367 limits assumed): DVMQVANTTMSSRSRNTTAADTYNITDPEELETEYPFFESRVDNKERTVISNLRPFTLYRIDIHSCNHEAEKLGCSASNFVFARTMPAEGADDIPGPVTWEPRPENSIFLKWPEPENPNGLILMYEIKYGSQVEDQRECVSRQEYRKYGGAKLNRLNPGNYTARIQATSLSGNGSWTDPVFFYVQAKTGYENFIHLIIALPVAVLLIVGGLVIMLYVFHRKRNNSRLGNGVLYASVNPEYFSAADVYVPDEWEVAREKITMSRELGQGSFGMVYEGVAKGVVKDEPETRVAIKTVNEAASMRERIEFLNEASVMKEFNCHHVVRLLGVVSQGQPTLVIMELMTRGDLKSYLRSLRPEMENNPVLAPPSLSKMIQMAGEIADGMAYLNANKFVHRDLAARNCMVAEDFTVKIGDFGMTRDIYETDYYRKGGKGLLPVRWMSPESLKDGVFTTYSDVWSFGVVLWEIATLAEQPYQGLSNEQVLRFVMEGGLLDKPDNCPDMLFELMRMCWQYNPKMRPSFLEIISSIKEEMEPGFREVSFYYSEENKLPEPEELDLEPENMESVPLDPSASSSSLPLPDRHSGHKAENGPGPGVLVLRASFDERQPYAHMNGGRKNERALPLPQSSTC
Chain of Tyrosine-protein kinase Fyn (Homo sapiens) (P06241 2-537 limits assumed): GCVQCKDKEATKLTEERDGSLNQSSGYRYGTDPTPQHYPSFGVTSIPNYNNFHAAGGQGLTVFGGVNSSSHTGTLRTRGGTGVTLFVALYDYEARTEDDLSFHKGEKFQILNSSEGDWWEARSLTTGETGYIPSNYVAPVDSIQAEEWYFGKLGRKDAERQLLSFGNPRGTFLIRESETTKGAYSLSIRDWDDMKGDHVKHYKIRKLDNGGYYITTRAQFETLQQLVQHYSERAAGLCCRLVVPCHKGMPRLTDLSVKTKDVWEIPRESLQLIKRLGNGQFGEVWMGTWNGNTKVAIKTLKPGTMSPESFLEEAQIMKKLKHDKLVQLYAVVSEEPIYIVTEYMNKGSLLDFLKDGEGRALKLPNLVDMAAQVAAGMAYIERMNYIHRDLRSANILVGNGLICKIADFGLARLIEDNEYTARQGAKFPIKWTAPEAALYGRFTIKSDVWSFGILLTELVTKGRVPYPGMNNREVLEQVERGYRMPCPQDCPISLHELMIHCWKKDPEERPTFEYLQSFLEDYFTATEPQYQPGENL

Compound | inhibition [1] | inhibition [2] | inhibition [3] | inhibition [4] | inhibition [5] | inhibition [6] | inhibition [7] | inhibition [8] | inhibition [9] | inhibition [10]
O=C(Nc1n[nH]c2nc(-c3ccco3)c(Br)cc12)C1CC1 | 1.8% | 5.5% | 9.03% | 2.77% | 3.89% | 3.98% | 2.25% | 1.49% | 3.8% | 
NS(=O)(=O)c1ccc(N/N=C2\C(=O)Nc3ccc(C(=O)NCCc4c[nH]cn4)cc32)cc1 | 17.2% | 9.6% | 25% | 5.24% | 17.3% | 6.5% | 6.49% | 2.5% | 1.78% | 32%
CS(=O)(=O)CCNCc1nc(-c2ccc3ncnc(Nc4ccc(F)c(Cl)c4)c3c2)cs1 | 3.55% | 4.76% | 13.4% | 3.27% | 3.4% | -0.96% | 2.7% | 1.63% | 1.06% | -3.83%
CCn1c(-c2nonc2N)nc2cncc(C(=O)N3CCNCC3)c21 | 2.87% | 6.76% | 9.25% | 8.86% | 9.25% | 10.5% | 4.06% | 6.22% | 2.63% | 9.41%
c1cnn2ncc(-c3ccnc(Nc4ccc5c(c4)OCCO5)n3)c2c1 | 8.63% | 6.09% | 16.8% | 15% | 56.6% | 12.7% | 5.36% | 15.2% | 1.86% | 58.5%
Nc1nc(-c2ccccn2)c(-c2ccc3ncccc3n2)s1 | -0.24% | 2.25% | 6.89% | 3.05% | 3.2% | 2.46% | 2.58% | 2.92% | 1.05% | 1.2%
[O-][S+]1CCN(Cc2ccc(-c3ccc4ncnc(Nc5ccc(OCc6ccccc6)c(F)c5)c4c3)o2)CC1 | 9.16% | 3.37% | 7.23% | 4.94% | 2.99% | 4.18% | 0.94% | 2.32% | 1.08% | 4.1%
CCn1c(-c2nonc2N)nc2cncc(C(=O)N3CC[C@H](N)C3)c21 | 2.85% | 6.43% | 9.69% | 4.59% | 6% | 4.27% | 0.81% | 1.96% | 0.55% | 6.06%
Cc1nn(C)c2cc(N(C)c3ccnc(Nc4cccc(S(N)(=O)=O)c4)n3)ccc12 | 28.7% | 12.8% | 50.2% | 1.89% | 7.04% | 8.17% | 0.14% | 0.9% | 1.53% | 3.38%
Cn1cc(C=C2C(=O)Nc3cccnc32)c2ccccc21 | 15.4% | 6.56% | 42.1% | 1.72% | 8.98% | 3.49% | 0.41% | 1.8% | 2.56% | 20.1%
COc1cc2c(cc1Nc1nc(N3CCc4ccccc43)c3cc[nH]c3n1)N(C(=O)CN(C)C)CC2 | 1.51% | 5.42% | 10% | 103% | 98.4% | 93% | 72.3% | 90.3% | 0.83% | 91%
Cc1ccc(C(=O)NC2CCCCC2)cc1-c1ccc(C(=O)NCC2CC2)cc1 | 0.78% | 5.78% | 7.52% | 1.73% | 5.21% | 3.35% | 3.13% | 2.14% | 1.95% | 1.48%
CN(C)c1cc2c(Nc3ccc4nc(Cc5ccccc5)[nH]c4c3)ncnc2cn1 | 27.7% | 11.5% | 30.6% | 6.59% | 11.5% | 7.56% | 3.36% | 4.95% | 1.45% | 8.05%
NS(=O)(=O)c1cccc(-c2ccc3c(NC(=O)C4CC4)n[nH]c3c2)c1 | 2.4% | -0.53% | 1.86% | -0.13% | 3.51% | 3.15% | -2.37% | -1.21% | -0.53% | -0.25%
O=C1NC(=O)C(N2CCc3ccccc32)=C1c1ccc(Cl)cc1 | 4.67% | 8.78% | 12.7% | 2.02% | 2.75% | 6.09% | 2.18% | 2.1% | 1.5% | 5.24%
CC1=C(C(=O)Nc2ccc3[nH]ncc3c2)C(c2ccc(Cl)c(Cl)c2)CC(=O)N1 (centres undefined) | 2.37% | 6.21% | 7.31% | -0.16% | 1.11% | 1.45% | 0.58% | 1.03% | 1.18% | 1.96%
O=C1NC(=O)C(c2ccccc2Cl)=C1Nc1cccc(O)c1 | 2.43% | 3.62% | 5.29% | 3.77% | 2.85% | 0.88% | 7.16% | 2.14% | 1.12% | 4.12%
